Among the data in PubChem BioAssay (NCI) are growth inhibition values, retold here.

About 79,000 compounds went through this panel and 15% of them were active in at least one assay; those are over-represented in the sample as a whole. Values without a mark were called inactive. Active and inactive are the calls of the source. Rule as the data show it: active = growth inhibition above about 70%; inactive = the rest.

Test [1] can be described thus: NCI Yeast Anticancer Drug Screen. Data for the rad50 strain (AID 155).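 Also: 0% = growth of vehicle-only cultures of the same strain.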 The note with it: S. cerevisiae rad50 strain growth inhibition; at 50.0 µM; stronger effect = higher value. The procedure, abridged: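 Yeast carrying a defined DNA repair defect were exposed to test compounds, and growth was compared with vehicle-treated controls to give percent inhibition.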
Test [2] is described as follows: NCI Yeast Anticancer Drug Screen. Data for the mec2-1 strain (AID 157). Conditions: S. cerevisiae mec2-1 strain, at 50.0 µM, stronger effect = higher value. An outline of the steps: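 Cells of the genetically defined mec2-1 yeast strain are incubated with test compound. Inhibition of growth is calculated against vehicle-treated controls.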
Test [3] is described as follows: NCI Yeast Anticancer Drug Screen. Data for the sgs1 mgt1 strain (AID 161).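 Also: 0% = growth of cultures given vehicle only.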 The note with it: S. cerevisiae sgs1 mgt1 strain, at 50.0 µM, stronger effect = higher value. An outline of the steps:
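Mutant yeast exposed to compound; growth scored against vehicle-only wells.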

Test [4] in a line: NCI Yeast Anticancer Drug Screen. Data for the cln2 rad14 strain (AID 165).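 Also: 0% = growth equal to vehicle treated cultures.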 Conditions: S. cerevisiae cln2 rad14 strain, at 50.0 µM, stronger effect = higher value. The procedure, abridged:
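The screen exposed genetically defined yeast (cln2 rad14) to test compounds and scored growth inhibition relative to vehicle-treated controls.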

A short description of test [5]: NCI Yeast Anticancer Drug Screen. Data for the bub3 strain (AID 167). The note with it: S. cerevisiae bub3 mutant strain, at 50.0 µM, stronger effect = higher value. The procedure, abridged: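 Compounds were applied to a genetically altered yeast strain carrying a cell-cycle control defect. Growth inhibition was scored against vehicle-treated controls.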
Test [6] can be described thus: NCI Yeast Anticancer Drug Screen. Data for the mlh1 rad18 strain (AID 175). Conditions: S. cerevisiae mlh1 rad18 strain growth inhibition; at 50.0 µM; stronger effect = higher value. An outline of the steps:
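Compound-treated yeast growth, normalised to vehicle controls. Strain bears defined DNA repair mutations.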

`CC(C)(C)N1COC2CCCCC21` (stereo not drawn): the growth inhibition in test [1] is 17.4%; in test [2] it was -3.2%; in test [3], 4.65%; in test [4], -4.25%; in test [5], 16.4%; in test [6], 14.6%.

Take `CC(C)NCc1ccccc1`: the growth inhibition was -4.25% in test [1]; -12.3% in test [2]; 19.5% in test [3]; 9.8% in test [4]; 7.35% in test [5]; -6.05% in test [6].

As to `N#CC(C#N)=Cc1ccc(F)cc1`, the growth inhibition in test [1] is -6.85%; in test [2], 5%; in test [3] it was -18.7%; in test [4], -15.7%; in test [5], 16.1%; in test [6] it was -15.5%.

With `O=S(=O)(Nc1ccc(-c2ccccc2)cc1)c1ccc([As](=O)(O)O)cc1`, the growth inhibition in test [1] was 38.6%; in test [2] it was 24.7%; in test [3], 54.2%; in test [4] it was -1.65%; in test [5] it was 18.9%; in test [6], 40%.

`CCCOC(=O)C(C)(C)C(OP(OCCC)OCCC)=C(C)C`: the growth inhibition was -7.35% in test [1]; 4.35% in test [2]; -2.5% in test [3]; -0.9% in test [4]; 1.4% in test [5]; 3.3% in test [6].

As for `CNC1=C(C)C(=O)C2=C(C1=O)C(COC(N)=O)C1(OC)C3NC3CN21` (stereo not drawn), the growth inhibition was 58.8% in test [1]; 53% in test [2]; 52% in test [3]; 60.6% in test [4]; 31.4% in test [5]; 83.8% (active) in test [6].

Take `O=C(O)CC(=O)O.[NH-]C1CCCCC1[NH-].[Pt+2]` (stereo not drawn): the growth inhibition is 23.7% in test [1]; 4.35% in test [2]; 21.4% in test [3]; 30.4% in test [4]; 21.4% in test [5]; 13.8% in test [6].

Regarding `CCCCOP(O)(=S)OCCCC.[Tb]`, the growth inhibition in test [1] is -19%; in test [2], 14.6%; in test [3], -14.6%; in test [4], 29.1%; in test [5] it was -14.8%; in test [6], 17.9%.

With `CP(C)CC[PH+](CC[PH+](C)C)CC[PH+](C)C.[C-]#[O+].[C-]#[O+].[W]`, the growth inhibition is -1.25% in test [1]; -6.35% in test [2]; -13.1% in test [3]; 24.4% in test [4]; -0.45% in test [5]; -0.9% in test [6].

`CN(C)/N=C/c1c[nH]c2ccccc12`: the growth inhibition in test [1] is -13.9%; in test [2], -13.8%; in test [3] it was -20.1%; in test [4], 0.5%; in test [5] it was -17.7%; in test [6] it was -8.4%.

Turning to `N#CN`, the growth inhibition in test [1] was -9.55%; in test [2], -17.2%; in test [3] it was 22.1%; in test [4], -16.1%; in test [5], -13.2%; in test [6] it was -5.8%.

In the case of `CCN(CC)CCn1ccc2ccccc21`, the growth inhibition in test [1] was -11.4%; in test [2], -18.4%; in test [3] it was -9.85%; in test [4], 17.3%; in test [5], -27.1%; in test [6], -5.95%.

Consider `CCCCOP(=O)(OCCCC)Oc1ccc2ccccc2c1`, for which the growth inhibition was 93.1% (active) in test [1]; 93.2% (active) in test [2]; 95.4% (active) in test [3]; 92.8% (active) in test [4]; 95.1% (active) in test [5]; 95.4% (active) in test [6].

As to `[CH-]=C([CH2-])C.[Ni][Br].c1ccc([PH+](c2ccccc2)c2ccccc2)cc1`, the growth inhibition in test [1] is 35.5%; in test [2], 2.9%; in test [3] it was 26.6%; in test [4], -8.85%; in test [5] it was -4.6%; in test [6], -1.75%.

In the case of `O=P(O)(O)CCc1ccccc1`, the growth inhibition was -3.85% in test [1]; 1.5% in test [2]; -5.2% in test [3]; -15.8% in test [4]; -2.7% in test [5]; 7.7% in test [6].

On to `O=C(O)C(O)(c1ccccc1)c1ccco1` (stereo not drawn), for which the growth inhibition in test [1] was 12.8%; in test [2], 1.8%; in test [3], -5.25%; in test [4], 21.3%; in test [5], -28.9%; in test [6], 12.7%.

For `CC(N)C(=O)c1ccccc1` (stereo not drawn), the growth inhibition in test [1] is -2.75%; in test [2] it was 5.2%; in test [3], 6.9%; in test [4], -38.2%; in test [5], 15.3%; in test [6], 1.25%.

For the compound `Cc1ccc(N2C(=O)C3C(C2=O)C2(Cl)C(Cl)=C(Cl)C3(Cl)C2(Cl)Cl)cc1Cl` (stereo not drawn), the growth inhibition in test [1] is -1.25%; in test [2] it was 3.25%; in test [3], -1.1%; in test [4] it was -36.1%; in test [5] it was 2.65%; in test [6], 9.5%.
